Results taken from PubChem BioAssay AID1159580 (chemical genetic matrix, 2015).
Values joined by “and” are separate entries in the source; they are usually repeats but may differ in a detail not shown here. Equal entries are not always repeated. The campaign covered roughly 5,500 compounds. About 2,000 (36%) were called active. Roughly 18% stayed inconclusive and do not appear here. No stated cut-off is given here; in the data, active means normalized growth mostly below about 0.91 (no sharp cut-off); inconclusive means no clear call, values can overlap the other calls; inactive means mostly above about 0.92. The list shows a part of the results.

Experiment: chemical genetic growth profiling, strain panel (AID 1159580);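 further: tested at 20 µM; growth read once vehicle control cultures reached saturation at 30 °C; 1 = growth at the plate median or of vehicle wells; lower values mean less growth of the strain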
Conditions: S. cerevisiae deletion strains, growth OD

Measured: normalized growth

COc1cc(C(C)=O)cc(OC)c1O
inactive: locus YAL013W, strain DEP1, hits give low values 0.991 | locus YAL021C, strain ccr4, hits give low values 1.04 | locus YAL026C, strain drs2, hits give low values 1.03 | locus YAL030W, strain snc1, hits give low values 1.01 | locus YBL061C, strain skt5, hits give low values 1.03 | locus YBR009C, strain hhf1, hits give low values 1.04 | locus YBR021W, strain FUR4, hits give low values 1.01 | locus YBR023C, strain chs3, hits give low values 1.03 | locus YBR171W, strain sec66, hits give low values 1.03 | locus YBR229C, strain ROT2, hits give low values 0.998 | locus YBR231C, strain swc5, hits give low values 1.02 | locus YBR279W, strain paf1, hits give low values 1.02 | locus YCL011C, strain gbp2, hits give low values 1.03 | locus YCL016C, strain dcc1, hits give low values 1.02 | locus YCL029C, strain bik1, hits give low values 1 | locus YCL061C, strain MRC1, hits give low values 1.02 | locus YCL069W, strain vba3, hits give low values 1.01 | locus YCR088W, strain abp1, hits give low values 1.02 | locus YDL005C, strain med2, hits give low values 1.02 | locus YDL035C, strain GPR1, hits give low values 0.993 | locus YDL040C, strain nat1, hits give low values 1.01 | locus YDL074C, strain BRE1, hits give low values 1.04 | locus YDL101C, strain DUN1, hits give low values 1.01 | locus YDL134C, strain PPH21, hits give low values 0.991 | locus YDL185W, strain tfp1, hits give low values 1 | locus YDL192W, strain arf1, hits give low values 0.99 | locus YDR001C, strain nth1, hits give low values 1.01 | locus YDR069C, strain doa4, hits give low values 1.04 | locus YDR101C, strain arx1, hits give low values 1.01 | locus YDR137W, strain rgp1, hits give low values 1.08 | locus YDR150W, strain NUM1, hits give low values 0.978 | locus YDR159W, strain sac3, hits give low values 1.05 | locus YDR162C, strain NBP2, hits give low values 0.986 | locus YDR195W, strain ref2 1.05 | locus YDR297W, strain sur2, hits give low values 1.02 | locus YDR318W, strain mcm21, hits give low values 0.991 | locus YDR334W, strain swr1, hits give low values 1.02 | locus YDR335W, strain msn5, hits give low values 1.02 | locus YDR388W, hits give low values 0.994 | locus YDR392W, strain spt3, hits give low values 0.971 | locus YDR502C, strain sam2, hits give low values 1.01 | locus YEL003W, strain gim4, hits give low values 1.04 | locus YEL037C, strain rad23, hits give low values 1.02 | locus YEL061C, strain CIN8 (second series), hits give low values 1.03 | locus YEL061C, strain CIN8, hits give low values 0.999 | locus YER015W, strain faa2, hits give low values 1.02 | locus YER016W, strain bim1, hits give low values 1.01 | locus YER110C, hits give low values 1 | locus YER111C, strain swi4, hits give low values 1.03 | locus YER155C, strain BEM2 (second series), hits give low values 1.03 | locus YER155C, strain BEM2, hits give low values 0.994 | locus YER167W, strain BCK2, hits give low values 0.977 | locus YFR010W, strain ubp6, hits give low values 1.03 | locus YGL078C, strain dbp3, hits give low values 0.998 | locus YGL086W, strain mad1, hits give low values 1.02 | locus YGL167C, strain pmr1, hits give low values 1.03 | locus YGL173C, strain kem1, hits give low values 1.04 | locus YGL227W, strain vid30, hits give low values 1.03 | locus YGL240W, strain doc1, hits give low values 1.04 | locus YGL248W, strain PDE1, hits give low values 0.998 | locus YGL253W, strain hxk2, hits give low values 1.02 | locus YGR135W, strain pre9, hits give low values 0.994 | locus YGR252W, strain gcn5, hits give low values 1.02 | locus YHR013C, strain ard1, hits give low values 1.02 | locus YHR027C, strain rpn1, hits give low values 1.02 | locus YHR030C, strain SLT2, hits give low values 1 and 0.985 | locus YHR079C, strain IRE1 (second series), hits give low values 0.999 | locus YHR079C, strain IRE1, hits give low values 0.983 | locus YHR094C, strain hxt1, hits give low values 1 | locus YHR129C, strain ARP1, hits give low values 1.01 | locus YHR142W, strain chs7, hits give low values 1.03 | locus YHR200W, strain rpn10, hits give low values 0.993 | locus YIL066C, strain RNR3, hits give low values 0.983 | locus YIL073C, strain SPO22, hits give low values 0.998 | locus YIL125W, strain kgd1, hits give low values 0.997 | locus YIR030C, strain dcg1, hits give low values 1.01 | locus YJL092W, strain hpr5, hits give low values 1.02 | locus YJL095W, strain BCK1 (second series), hits give low values 1.01 | locus YJL095W, strain BCK1, hits give low values 1.05 and 0.999 | locus YJL115W, strain asf1, hits give low values 1.02 | locus YJL129C, strain trk1, hits give low values 1.05 | locus YJL134W, strain LCB3, hits give low values 0.993 | locus YJL154C, strain vps35, hits give low values 1.01 | locus YJL164C, strain tpk1, hits give low values 1 | locus YJL166W, strain qcr8, hits give low values 1.04 | locus YJL168C, strain set2, hits give low values 0.997 | locus YJL187C, strain SWE1 (second series), hits give low values 1.02 | locus YJL187C, strain SWE1, hits give low values 1.02 | locus YJR043C, strain POL32, hits give low values 0.981 | locus YJR066W, strain TOR1, hits give low values 0.963 | locus YKL009W, strain mrt4, hits give low values 1.05 | locus YKL068W, hits give low values 0.993 | locus YKL085W, strain MDH1 (second series), hits give low values 0.986 | locus YKL085W, strain MDH1, hits give low values 0.986 | locus YKL160W, strain elf1, hits give low values 1.03 | locus YKL190W, strain CNB1, hits give low values 1.01 | locus YKR001C, strain vps1, hits give low values 0.987 | locus YKR026C, strain gcn3, hits give low values 0.995 | locus YKR091W, strain srl3, hits give low values 1.02 | locus YLL001W, strain dnm1, hits give low values 1.01 | locus YLL026W, hits give low values 1.02 | locus YLL041C, strain sdh2, hits give low values 1.02 | locus YLR027C, strain aat2, hits give low values 1.01 | locus YLR039C, strain RIC1, hits give low values 1.02 | locus YLR058C, strain SHM2, hits give low values 0.998 | locus YLR102C, strain apc9, hits give low values 1 | locus YLR113W, strain HOG1, hits give low values 0.981 | locus YLR221C, strain rsa3, hits give low values 1.04 | locus YLR258W, strain gsy2, hits give low values 1.03 | locus YLR262C, strain YPT6 (second series), hits give low values 1.07 | locus YLR262C, strain YPT6, hits give low values 1.07 | locus YLR268W, strain sec22, hits give low values 1.05 | locus YLR320W, strain mms22, hits give low values 1.04 | locus YLR330W, strain CHS5, hits give low values 0.988 | locus YLR342W, strain FKS1 (second series), hits give low values 1 | locus YLR342W, strain FKS1, hits give low values 1.02 | locus YLR357W, strain rsc2, hits give low values 1.06 | locus YLR370C, strain arc18, hits give low values 1.02 | locus YLR371W, strain rom2, hits give low values 1.01 | locus YLR384C, strain iki3, hits give low values 1.01 | locus YLR418C, strain cdc73, hits give low values 0.967 | locus YML016C, strain PPZ1, hits give low values 1.01 | locus YML032C, strain rad52, hits give low values 0.957 | locus YML120C, strain ndi1, hits give low values 1.03 | locus YML124C, strain tub3, hits give low values 0.992 | locus YMR058W, strain fet3, hits give low values 1.02 | locus YMR078C, strain ctf18, hits give low values 1 | locus YMR125W, strain sto1, hits give low values 1.04 | locus YMR129W, hits give low values 1.03 | locus YMR205C, strain PFK2, hits give low values 1.08 | locus YMR223W, strain ubp8, hits give low values 0.999 | locus YMR231W, strain pep5, hits give low values 1.01 | locus YMR307W, strain GAS1, hits give low values 0.981 | locus YNL067W, strain RPL9B, hits give low values 1.03 | locus YNL071W, strain lat1, hits give low values 1.02 | locus YNL183C, strain NPR1, hits give low values 0.972 | locus YNL209W, strain ssb2, hits give low values 1.03 | locus YNL233W, strain BNI4, hits give low values 1.03 | locus YNL248C, strain rpa49, hits give low values 1.04 | locus YNL250W, strain rad50, hits give low values 0.988 | locus YNL271C, strain bni1, hits give low values 0.996 | locus YNL298W, strain CLA4, hits give low values 1.01 | locus YNL307C, strain MCK1, hits give low values 1 | locus YNL322C, strain KRE1 (second series), hits give low values 1.03 | locus YNL322C, strain KRE1, hits give low values 0.986 | locus YNR049C, strain mso1, hits give low values 1.02 | locus YNR052C, strain pop2, hits give low values 0.993 | locus YOL006C, strain TOP1, hits give low values 1.02 | locus YOL012C, strain htz1 0.701 | locus YOL147C, strain pex11, hits give low values 0.994 | locus YOR001W, strain rrp6, hits give low values 1.03 | locus YOR061W, strain CKA2, hits give low values 0.995 | locus YOR069W, strain VPS5, hits give low values 0.996 | locus YOR070C, strain gyp1, hits give low values 1.01 | locus YOR080W, strain dia2, hits give low values 1.04 | locus YOR083W, strain WHI5, hits give low values 1.03 | locus YOR106W, strain vam3, hits give low values 1.07 | locus YOR136W, strain idh2, hits give low values 1 | locus YOR144C, strain elg1, hits give low values 0.997 | locus YOR184W, strain ser1, hits give low values 0.994 | locus YOR231W, strain MKK1, hits give low values 0.979 | locus YOR265W, strain rbl2, hits give low values 1.02 | locus YOR270C, strain vph1, hits give low values 1.1 | locus YOR290C, strain snf2, hits give low values 0.995 | locus YOR316C, strain cot1, hits give low values 0.998 | locus YPL051W, strain arl3, hits give low values 1.02 | locus YPL055C, strain LGE1, hits give low values 1.01 | locus YPL078C, strain atp4, hits give low values 1.02 | locus YPL106C, strain sse1, hits give low values 1.06 | locus YPL240C, strain hsp82, hits give low values 1.04 | locus YPL256C, strain CLN2, hits give low values 0.976 | locus YPR119W, strain clb2, hits give low values 0.991 | locus YPR141C, strain kar3, hits give low values 0.989 | locus YPR163C, strain tif3, hits give low values 1 | locus YPR167C, strain met16, hits give low values 0.989 | strain wtn01, hits give low values 1.03
